Measured values from PubChem BioAssay.
Calls of active or inactive are those of the source.

What was measured:
[1] = biological target: Albumin (Bos taurus) (UniProt P02769); test: bovine serum albumin binders on microarray, profiling panel, artefact control for SMM control protein annotation, biochemical, small-molecule microarray, Alexa647 label, 635/667 nm fluorescence (AID 1118); conditions: BSA-A647 binding, fluorescence 635 nm, higher = more signal;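 also: score merges 667 nm emission intensity and signal-to-noise per printed compound spot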
[2] = small-molecule microarray binders of probe aXIP, primary screen, biochemical, NeuroSMM set, 635/667 nm fluorescence (AID 1119); conditions: higher = more signal, called active from +8 up or from −8 down;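 also: probe is the protein aXip251-270 applied at 1 µg/mL to compound-printed slides; binding of probe to printed compounds measured as 667 nm fluorescence plus signal to noise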
[3] = small-molecule binders of probe aNOTCH3, primary screen, biochemical, small-molecule microarray, 635/667 nm fluorescence (AID 1120); conditions: higher = more signal;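 also: probe is a biotin-tagged antibody raised against NOTCH3 rather than NOTCH3 protein; score merges spot fluorescence near 667 nm with spot signal to noise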
[4] = small-molecule binders of probe aNOTCH2, primary screen, biochemical, small-molecule microarray, 635/667 nm fluorescence (AID 1121); conditions: higher = more signal;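 also: score merges feature fluorescence read at 667 nm with its signal to noise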
[5] = biological target: Carbonic anhydrase 2 (Homo sapiens) (UniProt P00918); test: CAII small-molecule binders, profiling panel, biochemical, small-molecule microarray, Alexa647-labelled CAII (AID 1122); conditions: CAII-A647 binding fluorescence, higher = more signal
[6] = COS7 lysate on small-molecule microarray, probe aHis, 635 nm (AID 1123); conditions: COS7 cell lysate, fluorescence, higher = more signal;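 also: z-score combines 667nm fluorescence intensity with signal-to-noise per printed compound spot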
[7] = compound binding in COS7 lysate, probe aLAP1, primary screen, cell lysate, small-molecule microarray (AID 1124); conditions: probe aLAP1, fluorescence, higher = more signal;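 also: lysate comes from COS7 cells expressing LAP1 and is applied at 0.3 µg/mL; score merges spot fluorescence near 667 nm with signal-to-noise over triplicate slides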
[8] = tested on: Sam68 (KHDRBS1); test: Sam68 small-molecule binders, primary screen, biochemical, small-molecule microarray, 635 nm fluorescence (AID 1125); conditions: small-molecule microarray binding, higher = more signal;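 also: score merges 667 nm channel intensity with signal to noise over triplicate slides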
[9] = tested on: Chordin-like protein 2 (CHRDL2); test: CHRDL2 small-molecule binders, primary screen, biochemical, small-molecule microarray, 635 nm fluorescence (AID 1126); conditions: small-molecule microarray binding, fluorescence 635 nm; higher = more signal;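 also: printed compound slides probed with Chrdl2 protein at 4 µg/mL for 1 h at 4 C; score merges 667 nm emission intensity with signal to noise over three replicate slides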
[10] = biological target: Concanavalin-A (Canavalia ensiformis) (UniProt P02866); test: ConA small-molecule binders, primary screen, artefact control for SMM control protein annotation, biochemical, small-molecule microarray, Alexa647 label, 635 nm (AID 1127); conditions: ConA-A647 binding fluorescence, higher = more signal;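 also: z combines 667 nm emission intensity with signal-to-noise across three replicate slides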
[11] = anti-His antibody binders, primary screen, artefact control for SMM control protein annotation, biochemical, small-molecule microarray, 635 nm fluorescence (AID 1128); conditions: anti-His Alexa647 antibody binding, higher = more signal;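 also: score merges feature fluorescence with signal-to-noise for each printed compound spot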
[12] = tested on: Human papillomavirus type 1a E7 protein (residues 1-88); test: HPV1a E7 small-molecule binders, primary screen, biochemical, small-molecule microarray, residues 1-88, 635 nm (AID 1129); conditions: small-molecule microarray binding, fluorescence 635 nm; higher = more signal
[13] = biological target: Focal adhesion kinase 1 (Homo sapiens) (UniProt Q05397); test: small-molecule microarray binders of FAK, primary screen, biochemical, 635/667 nm fluorescence, BSA, DTT (AID 1130); conditions: PTK2 binding, 635 nm fluorescence, higher = more signal;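 also: composite of spot emission at 667 nm and signal to noise over triplicate slides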
[14] = tested on: Fibrinogen (Alexa647-labelled); test: fibrinogen binders on compound microarrays, profiling panel, artefact control for SMM control-protein annotation, biochemical, small-molecule microarray, 635/667 nm fluorescence (AID 1131); conditions: fibrinogen-A647 binding fluorescence, higher = more signal;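 also: z-score merges 667 nm fluorescence with per-spot signal-to-noise over triplicate slides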
[15] = biological target: Follistatin (Homo sapiens) (UniProt P19883); test: follistatin binders on small-molecule microarrays, primary screen, biochemical, small-molecule microarray, 635/667 nm fluorescence (AID 1132); conditions: FST binding, 635 nm fluorescence, higher = more signal
[16] = biological target: Fibroblast growth factor 2 (Homo sapiens) (UniProt P09038); test: FGF2 binders on small-molecule microarrays, primary screen, biochemical, small-molecule microarray, 635/667 nm fluorescence (AID 1133); conditions: small-molecule microarray binding, FGF2, fluorescence 635/667; higher = more signal
[17] = mitochondrial membrane potential change in A549 cells, profiling panel, cell-based, JC-1 fluorescence, basal, 24 h, 100 nL (AID 1138); conditions: higher = more signal;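 also: A549 lung adenocarcinoma cells under basal conditions with no added stimulus; test concentration not given here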
[18] = tested on: Lefty1; test: Lefty1 binders on small-molecule microarrays, primary screen, biochemical, small-molecule microarray, 635/667 nm fluorescence (AID 1139); conditions: small-molecule microarray binding, fluorescence 635/667; higher = more signal
[19] = tested on: wheat germ agglutinin (Triticum aestivum), Alexa647-labelled; test: wheat germ agglutinin binders on compound microarrays, profiling panel, artefact control for SMM control-protein annotation, biochemical, small-molecule microarray, 635/667 nm fluorescence (AID 1140); conditions: WGA-A647 binding, 635 nm fluorescence, higher = more signal;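 also: score merges 667 nm feature emission with signal to noise over triplicate slides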
[20] = biological target: Luciferin 4-monooxygenase (Photinus pyralis) (UniProt P08659); test: firefly luciferase enzyme inhibitors, primary screen, biochemical, luminescence, purified enzyme, 2006 set (AID 1141); conditions: SteadyGlo luminescence, 30 min, higher = more signal, called active from +8 up or from −8 down;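 also: cell-free assay with purified firefly luciferase at 100 ng per well in PBS; test concentration not given here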
Sequence of Luciferin 4-monooxygenase (Photinus pyralis) (P08659 whole entry, looked up): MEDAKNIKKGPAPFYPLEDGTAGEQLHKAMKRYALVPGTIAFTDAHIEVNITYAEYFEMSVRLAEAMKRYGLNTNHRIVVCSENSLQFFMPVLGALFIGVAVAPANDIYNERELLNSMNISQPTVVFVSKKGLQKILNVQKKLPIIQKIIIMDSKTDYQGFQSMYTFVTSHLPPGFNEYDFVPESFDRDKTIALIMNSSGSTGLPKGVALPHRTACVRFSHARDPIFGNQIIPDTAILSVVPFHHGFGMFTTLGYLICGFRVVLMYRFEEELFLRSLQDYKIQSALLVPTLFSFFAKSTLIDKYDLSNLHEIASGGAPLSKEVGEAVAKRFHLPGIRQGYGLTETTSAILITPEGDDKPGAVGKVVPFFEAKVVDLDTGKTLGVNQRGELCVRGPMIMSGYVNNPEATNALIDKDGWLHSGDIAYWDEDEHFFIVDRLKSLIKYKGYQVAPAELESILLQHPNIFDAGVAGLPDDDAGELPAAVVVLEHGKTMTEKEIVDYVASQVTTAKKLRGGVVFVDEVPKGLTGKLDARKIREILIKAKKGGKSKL

Sequence of Albumin (Bos taurus) (P02769 whole entry, looked up): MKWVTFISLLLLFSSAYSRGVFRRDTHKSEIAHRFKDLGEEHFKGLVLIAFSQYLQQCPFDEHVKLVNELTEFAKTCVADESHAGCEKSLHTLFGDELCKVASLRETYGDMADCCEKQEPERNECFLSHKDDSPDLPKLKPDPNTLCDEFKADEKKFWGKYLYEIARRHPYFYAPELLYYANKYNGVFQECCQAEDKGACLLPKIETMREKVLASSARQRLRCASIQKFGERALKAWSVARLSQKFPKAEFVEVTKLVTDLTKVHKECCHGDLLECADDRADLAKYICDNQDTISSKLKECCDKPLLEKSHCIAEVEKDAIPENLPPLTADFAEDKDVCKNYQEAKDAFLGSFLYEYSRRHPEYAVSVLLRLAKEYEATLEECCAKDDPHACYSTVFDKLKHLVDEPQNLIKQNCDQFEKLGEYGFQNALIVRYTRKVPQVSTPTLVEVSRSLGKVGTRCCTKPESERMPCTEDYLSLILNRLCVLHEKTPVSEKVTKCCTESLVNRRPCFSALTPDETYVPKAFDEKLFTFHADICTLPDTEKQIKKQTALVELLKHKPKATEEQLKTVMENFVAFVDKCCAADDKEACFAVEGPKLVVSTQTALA
Sequence of Follistatin (Homo sapiens) (P19883 whole entry, looked up): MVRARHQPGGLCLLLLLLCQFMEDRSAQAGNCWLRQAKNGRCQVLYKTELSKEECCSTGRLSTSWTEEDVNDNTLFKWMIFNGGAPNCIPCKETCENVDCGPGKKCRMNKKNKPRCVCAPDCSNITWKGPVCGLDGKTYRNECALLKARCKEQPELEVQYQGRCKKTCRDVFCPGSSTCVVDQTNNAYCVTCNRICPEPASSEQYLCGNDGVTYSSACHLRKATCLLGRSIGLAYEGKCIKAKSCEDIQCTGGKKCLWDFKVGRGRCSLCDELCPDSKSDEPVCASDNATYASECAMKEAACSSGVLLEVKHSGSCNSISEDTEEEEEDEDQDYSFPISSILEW
Sequence of Fibroblast growth factor 2 (Homo sapiens) (P09038 whole entry, looked up): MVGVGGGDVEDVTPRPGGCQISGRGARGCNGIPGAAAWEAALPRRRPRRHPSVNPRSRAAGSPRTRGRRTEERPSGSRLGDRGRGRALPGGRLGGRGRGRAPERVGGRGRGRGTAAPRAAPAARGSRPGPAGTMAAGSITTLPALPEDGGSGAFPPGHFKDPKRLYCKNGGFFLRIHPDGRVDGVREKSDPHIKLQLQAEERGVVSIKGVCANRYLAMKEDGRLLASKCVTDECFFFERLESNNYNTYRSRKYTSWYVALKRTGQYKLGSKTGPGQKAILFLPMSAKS
Sequence of Concanavalin-A (Canavalia ensiformis) (P02866 whole entry, looked up): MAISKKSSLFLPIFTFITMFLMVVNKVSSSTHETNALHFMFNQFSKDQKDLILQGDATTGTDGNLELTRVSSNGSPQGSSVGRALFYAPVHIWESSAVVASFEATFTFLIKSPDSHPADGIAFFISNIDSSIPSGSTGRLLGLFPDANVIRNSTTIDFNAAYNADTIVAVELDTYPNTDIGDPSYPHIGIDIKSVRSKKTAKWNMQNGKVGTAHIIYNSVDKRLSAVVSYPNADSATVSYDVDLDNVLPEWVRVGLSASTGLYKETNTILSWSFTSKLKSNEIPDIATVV
Sequence of Focal adhesion kinase 1 (Homo sapiens) (Q05397 whole entry, looked up): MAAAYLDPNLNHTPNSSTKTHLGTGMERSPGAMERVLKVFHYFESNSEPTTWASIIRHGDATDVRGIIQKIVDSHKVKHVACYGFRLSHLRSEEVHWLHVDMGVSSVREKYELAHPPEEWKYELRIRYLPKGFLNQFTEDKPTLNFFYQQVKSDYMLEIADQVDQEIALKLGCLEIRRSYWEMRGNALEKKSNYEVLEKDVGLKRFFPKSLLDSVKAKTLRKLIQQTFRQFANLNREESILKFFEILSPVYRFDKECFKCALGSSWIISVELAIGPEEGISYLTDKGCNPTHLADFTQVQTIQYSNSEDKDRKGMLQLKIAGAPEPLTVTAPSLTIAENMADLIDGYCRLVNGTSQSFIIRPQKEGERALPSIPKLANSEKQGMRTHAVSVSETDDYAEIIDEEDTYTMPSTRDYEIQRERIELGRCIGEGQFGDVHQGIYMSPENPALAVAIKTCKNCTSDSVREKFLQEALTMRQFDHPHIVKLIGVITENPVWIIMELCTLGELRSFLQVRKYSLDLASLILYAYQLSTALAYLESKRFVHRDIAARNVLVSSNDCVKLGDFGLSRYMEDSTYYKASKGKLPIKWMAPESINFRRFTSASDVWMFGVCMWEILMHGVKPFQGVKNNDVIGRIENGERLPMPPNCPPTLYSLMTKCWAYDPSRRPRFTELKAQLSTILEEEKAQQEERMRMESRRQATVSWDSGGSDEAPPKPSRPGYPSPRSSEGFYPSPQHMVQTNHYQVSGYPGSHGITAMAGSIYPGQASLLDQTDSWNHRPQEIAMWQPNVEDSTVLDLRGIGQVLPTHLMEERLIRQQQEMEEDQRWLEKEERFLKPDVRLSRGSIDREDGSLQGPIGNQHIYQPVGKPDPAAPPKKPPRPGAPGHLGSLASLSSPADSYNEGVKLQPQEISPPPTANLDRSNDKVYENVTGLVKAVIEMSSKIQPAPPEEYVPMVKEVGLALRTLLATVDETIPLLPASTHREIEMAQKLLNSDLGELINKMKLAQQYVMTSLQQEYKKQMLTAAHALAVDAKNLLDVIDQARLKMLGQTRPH

SMILES	composite z-score [1]	composite Z-score [2]	composite z-score [3]	composite z-score [4]	composite z-score [5]	composite z-score [6]	composite z-score [7]	composite z-score [8]	composite z-score [9]	composite z-score [10]	composite z-score [11]	composite z-score [12]	composite z-score [13]	composite z-score [14]	composite z-score [15]	composite z-score [16]	z-score [17]	composite z-score [18]	composite z-score [19]	z-score [20]
COCCOC(=O)N1C(=O)[C@@]2(c3cc(C#CCC(C(=O)OC)C(=O)OC)ccc31)[C@H](c1ccc(OCCO)cc1)N1[C@H](c3ccccc3)[C@H](c3ccccc3)OC(=O)[C@H]1[C@@H]2C(N)=O	0.84	0.674 (inactive)	-0.0077	0.0264	0.57	2.82	1.02	1.29	0.474	1.15	1.38	1.2	1.16	0.924	1.28	1.13	-0.921	0.484	0.386	-1.23 (inactive)
C[N+](C)(C)CCCCCCNC(=O)[C@@H]1C[C@@H]2C(=O)NCC(=O)N2[C@@H]1c1cccc(OCCO)c1	-0.205	0.605 (inactive)	-0.0338	-0.14	0.656	1.1	-0.426	0.73	1.31	1.15	1.4	0.044	1.18	0.615	1.38	1.33	-0.842	1.28	0.571	0.801 (inactive)
COC(=O)C(CC#Cc1ccc2c(c1)[C@]1(C(=O)N2)[C@H](c2ccccc2OCCO)N2[C@H](c3ccccc3)[C@H](c3ccccc3)OC(=O)[C@H]2[C@@H]1C(=O)Nc1nc2ccccc2s1)C(=O)OC	0.67	-0.364 (inactive)	0.106	-0.0928	0.226	1.9	0.379	1.31	0.19	1.15	0.35	1.21	0.607	0.97	1.11	0.622	-2.12	0.9	1.29	-1.21 (inactive)
C#CCNS(=O)(=O)N(C)C	0.225	0.0498 (inactive)	-0.124	-0.14	-0.107	0.214	-0.113	0.815	0.497	0.0968	0.446	0.928	0.17	0.276	0.103	0.203	0.497	0.643	0.0088	0.991 (inactive)
N#Cc1ccc(NN2C(C(O)c3ccco3)C=CC3C(=O)N(c4ccccc4)C(=O)C32)cc1 (stereo not given)	0.488	0.499 (inactive)	0.188	-0.0148	0.89	1.5	0.687	0.0163	0.111	0.458	0.716	-0.0085	0.788	0.251	0.552	-0.302	-0.244	-0.231	0.754	-0.72 (inactive)
